Data reported in PubChem BioAssay (NCATS).
Where “and” joins values, the source holds several entries; their conditions need not be identical. Equal entries are not always repeated. Records with an inconclusive call do not appear. Calls of active or inactive are those of the source. Unless noted, the call rests on the fitted dose curve; in most records, active means well fitted curve in the direction sought with a large enough effect; inconclusive means small, poorly fitted or top-dose-only effect, or another doubt; inactive means no such curve, though single readings can be large; an effect the other way counts as inactive or inconclusive.

Key:
[1] = target: Cellular tumor antigen p53 (Homo sapiens) (UniProt P04637); assay: Primary qHTS for small molecule compounds that upregulate eGFP-tagged delta133p53alpha (in N-terminal) cells. (AID 2060322); details: NCI-H358 eGFP-delta133p53alpha fluorescence, 24 h; activation: stronger effect = higher value;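 further: series mostly up to about 56 µM; 0% = DMSO vehicle and 100% = reference activator; nearly all actives have a fitted effect of over 75% in size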
Sequence of Cellular tumor antigen p53 (Homo sapiens) (P04637 whole entry, looked up): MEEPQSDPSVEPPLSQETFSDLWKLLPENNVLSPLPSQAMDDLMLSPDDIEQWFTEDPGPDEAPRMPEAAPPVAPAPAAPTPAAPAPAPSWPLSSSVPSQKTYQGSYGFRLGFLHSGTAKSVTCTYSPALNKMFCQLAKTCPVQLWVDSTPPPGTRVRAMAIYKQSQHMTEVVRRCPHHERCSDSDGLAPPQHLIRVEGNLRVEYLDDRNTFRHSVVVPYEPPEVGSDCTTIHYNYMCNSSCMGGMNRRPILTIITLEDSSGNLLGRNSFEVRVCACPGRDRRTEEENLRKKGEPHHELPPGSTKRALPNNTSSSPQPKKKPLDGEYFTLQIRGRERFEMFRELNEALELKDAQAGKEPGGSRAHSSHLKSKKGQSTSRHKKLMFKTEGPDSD
Outline: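 NCI-H358 cells pre-induced 24 h with 10 ng/ml doxycycline to express N-terminal eGFP-delta133p53alpha, then dosed 24 h at 37C without doxycycline; fixed, Hoechst-stained, GFP intensity by laser scanning cytometry, normalized to DMSO (0%) and 57.5 uM 5-azacytidine (100%).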

[2] = target: Cellular tumor antigen p53 (Homo sapiens) (UniProt P04637); assay: Primary qHTS for small molecule compounds that upregulate eGFP-tagged delta133p53alpha (in C-terminal) cells. (AID 2060324);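 further: 0% = DMSO wells and 100% = 57.5 µM 5-azacytidine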
Outline: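 In this qHTS, GFP-tagged delta133p53alpha levels are measured in fixed NCI-H358 cells after 24 h compound exposure at 37 °C. The cells are pre-induced with 100 ng/ml doxycycline, and signal is normalized to DMSO-treated wells as 0%.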

[3] = target: Aldehyde dehydrogenase, mitochondrial (Homo sapiens) (UniProt P05091); assay: qHTS for Inhibitors of the Aldehyde Dehydrogenase Family (ALDH2) Validation screens (AID 2061302; active means well fitted inhibition curve with a large enough effect; title and protocol of this record describe different tests;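 further: plate controls were DMSO vehicle for no effect and maximal DPI positive control response for full effect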)
[4] = target: Retinaldehyde dehydrogenase 3 (Homo sapiens) (UniProt P47895); assay: qHTS for Inhibitors of the Aldehyde Dehydrogenase Family (ALDH1A3) Validation screen (AID 2061312); further: on the % scale 0 is the no-effect control and ±100 the full control effect; nearly all actives have a fitted effect of over 45% in size
[5] = BET inhibitor-based combinations targeting novel dependencies in MECOM-rearranged (r) AML: SET-2 cell line (AID 2202231); details: SET-2 AML cells viability, CellTiter-Glo luminescence, 48 h; viability: stronger effect = lower value, series mostly up to about 46 µM;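 further: plate controls were DMSO treated cells for no effect and wells without cells for full effect; nearly all actives have a fitted effect of over 35% in size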
Outline: (§1)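 Viability of cells (500 per well) is scored by luminescent CellTiter-Glo at 48 hr post-dosing. Eleven-point titrations are normalized to DMSO and empty controls and reduced to AUC values.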

[6] = BET inhibitor-based combinations targeting novel dependencies in MECOM-rearranged (r) AML: OCI-AML3 cell line (AID 2202232); details: Potency: OCI-AML3 viability;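 further: series mostly up to about 46 µM; plate controls were DMSO vehicle wells for no effect and wells without cells for full effect; nearly all actives have a fitted effect of over 35% in size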
Outline: as §1

[7] = BET inhibitor-based combinations targeting novel dependencies in MECOM-rearranged (r) AML: MV-4-11 cell line (AID 2202233);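 further: plate controls were DMSO for no effect and blank wells for full effect; nearly all actives have a fitted effect of over 45% in size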
Outline: (§2)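 Using pin-tool transfer, drugs were added in 11 doses to cells (500/well), incubated 48 hr, and assessed with CellTiter-Glo. Z-AUC is a mean-centring transformation applied separately to each screened line.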

[8] = BET inhibitor-based combinations targeting novel dependencies in MECOM-rearranged (r) AML: HNT-34 cell line (AID 2202234);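 further: plate controls were vehicle wells for no effect and cell-free wells for full effect; nearly all actives have a fitted effect of over 35% in size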
Outline: as §2

[9] = BET inhibitor-based combinations targeting novel dependencies in MECOM-rearranged (r) AML: UCSD-AML1 cell line (AID 2202235);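 further: series mostly up to about 46 µM; plate controls were DMSO vehicle wells for no effect and blank wells for full effect; nearly all actives have a fitted effect of over 40% in size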
Outline: as §2

[10] = BET inhibitor-based combinations targeting novel dependencies in MECOM-rearranged (r) AML: AML-191 cell line (AID 2202236;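 further: plate controls were vehicle wells for no effect and wells without cells for full effect; nearly all actives have a fitted effect of over 35% in size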)
Outline: as §1

[11] = BET inhibitor-based combinations targeting novel dependencies in MECOM-rearranged (r) AML: AML-194 cell line (AID 2202237;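 further: plate controls were vehicle wells for no effect and wells without cells for full effect; nearly all actives have a fitted effect of over 40% in size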)
Outline: as §1

COc1ccc(CCN(C)CCCC(C#N)(c2ccc(OC)c(OC)c2)C(C)C)cc1OC (centres undefined)
inactive: activation [1] -12.4% and 7.69% | Potency [2] | Potency [3] | Potency [4] | viability [5] 94.7%

O=C1CCC(N2C(=O)c3ccccc3C2=O)C(=O)N1 (centres undefined)
inactive: activation [1] -0.565% and -9.78% and -7.37% | Potency [2] | Potency [3] | Potency [4] | viability [5] 112% | Potency [6] | Potency [7] | Potency [8] | Potency [9] | Potency [10] | Potency [11]

Cc1cnc(NC(=O)C2=C(O)c3ccccc3S(=O)(=O)N2C)s1
inactive: activation [1] -27.7% and -26.4% and -6.82% | Potency [2] | Potency [3] | Potency [4] | viability [5] 110% and 107% and 111% | Potency [6] | Potency [7] | Potency [8] | Potency [9] | Potency [10] | Potency [11]

CC12CC3CC(C)(C1)CC(N)(C3)C2
inactive: activation [1] -20.9% and 13.4% and -0.343% | Potency [2] | Potency [3] | Potency [4] | viability [5] 110% | Potency [6] | Potency [7] | Potency [8] | Potency [9] | Potency [10] | Potency [11]

NC(=O)c1cnccn1
inactive: activation [1] -1.69% and -18.4% and -16.9% | Potency [2] | Potency [3] | Potency [4] | viability [5] 105% | Potency [6] | Potency [7] | Potency [8] | Potency [9] | Potency [11]

C[C@@H](c1ncncc1F)[C@](O)(Cn1cncn1)c1ccc(F)cc1F
inactive: activation [1] -3.85% and -2.78% | Potency [2] | Potency [3] | Potency [4] | viability [5] 105% | Potency [6] | Potency [7] | Potency [8] | Potency [9] | Potency [10] | Potency [11]
